Results as given in the supplement of paper PMC6555819.

Columns and labels:
Test in all cases: PBM binding z-score (relative to random genomic background probes); higher = stronger binding; sequences stand for … in GC…GCGATTGACAGCGTAGAATGAAGG
[1] = test system: PPARg:RXRa DBDmut IVT, anti-RXR (DBD mutation: RXRa K156A/R161A, NR concentration 270 nM, RXRa partner concentration 90 nM)
In short: (§1)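 Probes were double-stranded and carried 34-nt variable regions with direct-repeat seeds, single-nucleotide variants, half-site ablations and random human genomic background sequences, printed on custom Agilent 4×180K protein-binding microarrays. Arrays were incubated 1 h with ligand-free nuclear receptor dimers in PBS pH 7.4, 2% milk, 0.02% Triton X-100, 1 mM DTT, 0.2 mg/mL BSA and 0.4 mg/ml salmon testes DNA. Antibodies against each partner (one per run) detected binding, and scanned fluorescence was regression-normalized. Binding z-scores use the random background probes as reference.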

[2] = test system: PPARg:RXRa IVT, anti-PPARg (NR concentration 270 nM, RXRa partner concentration 90 nM)
In short: as §1

[3] = test system: PPARg DBDmut:RXRa IVT, anti-PPARg (DBD mutation: PPARg1 K132A/R137A, NR concentration 270 nM, RXRa partner concentration 90 nM)
In short: as §1

[4] = test system: PPARg DBDmut IVT, anti-PPARg (DBD mutation: PPARg1 K132A/R137A, NR concentration 270 nM)
In short: as §1

[5] = test system: PPARg homodimer (NR concentration 180 nM)
In short: as §1

[6] = test system: PXR:RXRa (NR concentration 270 nM, RXRa partner concentration 90 nM)
In short: as §1

[7] = test system: PXR homodimer (NR concentration 270 nM)
In short: as §1

[8] = test system: RARa:RXR (NR concentration 270 nM, RXRa partner concentration 90 nM)
In short: as §1

[9] = test system: RARa homodimer (NR concentration 270 nM)
In short: as §1

[10] = test system: RARb:RXRa (NR concentration 270 nM, RXRa partner concentration 90 nM)
In short: as §1

Sequence	PBM binding z-score [1]	PBM binding z-score [2]	PBM binding z-score [3]	PBM binding z-score [4]	PBM binding z-score [5]	PBM binding z-score [6]	PBM binding z-score [7]	PBM binding z-score [8]	PBM binding z-score [9]	PBM binding z-score [10]
ATCTCTAGGTAACCAAGTTCAGTGAATGCCGAAC	3.64	3.09	0.611	1.02	1	1.86	1.98	0.882	0.575	1.36
ATCTCTATGTAACCAAGTTCAGTGAATGCCGAAC	-0.0629	0.707	0.85	1.12	0.121	1.66	1.51	0.419	0.407	0.755
GCAGACAGGTGAAACGCAGGTAACTCATGGTGGC	1.08	0.828	-0.609	-0.755	-0.331	-0.113	-0.622	0.721	-0.93	0.653
CAGACTGGGGCAAGGTTACCATAACGCACAGCCA	4.18	4.53	1.14	0.637	0.947	0.474	-0.134	0.82	0.141	1.8
ATATGTAGGTTAGCTGGGGTCATTCTGACTAGGC	7.04	6.37	3.34	2.13	2.71	6.41	3.72	5.57	1.37	2.88
AGTCAAAGTTCATCTAGGCAACGTAAGATATGCT	0.192	3.08	1.23	0.857	2.59	5.11	4.94	3.62	0.925	5.1
CAAACTAGGTCACGAAATGTCAAAGTCGAATGAC	8.65	9.32	6.88	5.58	3.3	2.74	0.475	3.64	1.83	4.39
CCTAGCAAGCCAATCTGGGTCACTCAAGGCTTGA	3.85	4.86	-0.252	-0.0798	0.973	0.841	-0.371	1.69	-0.371	0.92
CCTACTGGGCGAAAGGTCATTGATTCCAATGCTC	3.27	5.79	-0.635	-0.595	2.89	4.98	2.08	5.57	0.869	4.28
CATACAGGGTCAGCAAGGCCAGAGTAGGGACGGC	1.19	2.54	0.587	0.984	1.18	2.66	0.241	3.24	0.341	4.25
CCAGACAGGTGAGAAGGTAATTCAGCCTCGATTA	1.14	0.682	-0.0729	-0.734	0.321	-0.0378	0.107	0.349	0.94	0.555
CAAACTAGGTCACGAAACGTCAAAGTCGAATGAC	8.38	9.02	2.1	1.7	2	1.76	0.0967	2.91	0.992	4.36
AGAACGAGGGCACGCTGAGTTTATAGCAGAGTAG	4.28	3.85	1.13	0.317	0.761	3.96	2.87	1.28	-0.418	2.63
AATACAGGGTCATCGTAGGCCAGAGTCCGCACAG	2.98	4.32	0.922	0.82	2.39	4.96	0.483	4.93	0.764	4.45
ACTAGCAGGCCAAGGGTCACTAAAGATTAGTCCG	1.3	3.86	0.0188	-0.44	2	3	-0.139	3.97	0.15	3.42
ATCTCTAGGTAAGACTCAGGTCAGTGAAGAACGC	1.9	1.67	0.483	1.13	1.65	0.724	0.764	0.911	0.98	1.62
CCTAGCAGGCCAGGGTCACTCGAGCATTTCGCTT	0.58	1.02	-0.592	-1.77	0.543	2.32	-0.255	3.1	-0.646	2.57
TCATATAGGTAAACGTGAAAGTCGAACGATATGA	3.9	2.6	1.4	1.61	0.529	0.122	0.576	0.437	0.345	0.3
TCTTGTAGATCAGCAGGTTAAGAAGGCTGGCCAA	1.84	0.182	-0.501	-0.862	0.413	0.183	-0.311	0.64	-0.641	0.214
CCGAGTAGGTTATAGGGCATTCAGGCAACGGTGA	3.99	4.27	0.108	-0.169	1.05	0.219	-0.129	0.863	0.46	1.24
GCGACTGGGGCATCAGCATGTTACCATAACTTAA	3.55	2.94	-0.0811	-0.739	-0.0822	-0.238	-0.758	-0.253	-0.423	0.376
CGTCCAAGGTCATAGGAGGTCAGTTAAGACAGAT	3.03	4.5	0.532	0.526	3.95	6.47	4.13	5.73	1.43	5.36
GATACAGGGTCAAGGCCAGAGTTCGCGTATTGAT	2.6	3.98	0.606	-0.0978	2.3	5.07	1.99	5.07	1.32	4.49
GCTTACGGGTCAAAGCTTATAGCATGAATAGAAT	4.24	3.92	0.68	0.139	1.56	2.98	-0.218	4.44	-0.0595	3.83

Sequence	PBM binding z-score [1]	PBM binding z-score [2]	PBM binding z-score [3]	PBM binding z-score [4]	PBM binding z-score [5]	PBM binding z-score [6]	PBM binding z-score [7]	PBM binding z-score [8]	PBM binding z-score [9]	PBM binding z-score [10]
CGTCCAAGGTCAATGCTCGGTCAGTGAAAGCATT	3.28	3.36	-0.42	-0.828	2.78	3.93	0.774	5.12	0.202	5.11
CCTTACGGGTCACTGACAGGCTATAGCATTTGGA	3.84	3.67	0.647	-0.225	2.27	2.94	-0.147	3.69	0.758	3.76
CCTCCAAGGTCAGAGAGGTCAGTGAATGCCGAGT	2.56	2.91	-0.128	-1.11	3.5	5.94	10.8	4.82	0.862	5.18
GATAAAGGGTCAAGGCCAGAGTACGCGTATTGAT	3.62	4.58	0.966	0.381	3.16	4.19	0.42	5.07	0.732	5.26
CGTCGAAGTTCAAGGTAACGTAACAGAAAGCAGC	-0.377	0.326	0.134	-0.191	0.722	2.28	0.897	1.5	-0.214	3.38
GCGACTGGGGCCTCAGCAGGTTACCATAACTTAA	-0.00241	-0.47	-1.2	-1.98	-0.186	-0.277	-0.863	0.0865	-1.06	0.0626
ATCTCTAGTTAACAAGTTCAGTGAAAGAGAGGAC	0.0329	0.697	1.35	1.03	0.961	1.81	2.1	0.902	1.15	1.49
TCTTGTAGATCAACGGTTAAGAAAGCCGAAGCCT	1.73	0.568	0.699	0.541	0.0861	0.292	-0.149	0.701	0.15	0.235
GATACAGGGTCAAGGCCAGAGTCCGCGTATTGAT	2.59	3.9	-0.201	-0.204	1.62	3.79	0.344	4.03	0.185	4.39
ACAATGAGGTTAAGATCAGGGAAACAGAATACAT	1.93	1.78	1.53	1.8	1	1.35	0.672	1.97	1.24	1.95
CGAACTAGGTCATGGACAGTGAATCTCCGCACGC	8.13	8.2	2.01	1.53	1.69	1.36	-0.279	2.43	0.353	3.61
ATCGAAAGGTCGACGAGATGAGTATACACCGTTT	0.534	1.36	1.43	1.08	1.2	2.24	0.2	2.77	0.514	3.79
GCTAGCAGGCCATTTGGGTTACTCAATGACGGGC	0.933	0.903	-0.422	-0.474	-0.558	-0.229	-0.482	0.178	-0.714	0.189
CCTACTAGGCCAAGGTCATTGATCAGTCAAAGCA	5.34	4.8	0.0145	0.199	1.67	3.52	1.98	3.68	0.849	3.62
TAACCTAGGTCATGCGGGCCAGTATAGTGTCGGC	3.49	4.46	0.354	0.297	1.08	1.84	-0.126	2.5	0.00748	3.89
CGTCCAAGGCCAGAGAGGTCAGTGAATGCCGAGT	0.239	0.381	-0.198	-1.31	0.821	3.1	3.64	2.39	-0.0907	3.41
CGAACTAGGTCATCCAGGACAGTGAATACATTGA	8.1	8.47	3.54	2.16	1.36	2.06	1.61	2.38	0.896	3.91
CGAACTAGGTCAGAACAGGAAAGTGAAGGATGAT	7.16	6.78	2.1	0.812	0.835	0.0929	-0.161	0.482	-0.00201	2.72
AGTCAAAGTTCACTAGGTGACGTAAGATTCAGCT	3.75	6.05	1.29	0.955	3.29	4.22	2.57	3.34	1.67	4.87
AGAATGAGGTTACGAAAGATCAGGGAAACGCTTG	4.25	3.64	0.808	0.386	0.0598	1.44	-0.57	2.32	-0.313	2.21
AGTCAAAGTTCAGGACGAGGTAGCGTAAAGCACG	-0.637	1.36	-0.194	-0.537	1.46	2.36	0.831	2.26	0.252	4.31
AGCTCTAGGTAACAAGTTCAGTGAAAGAGAGGAC	3.82	2.13	0.734	0.272	0.839	1.63	1.98	0.544	0.529	1.64
CGTCAAAGTTCGAGGTAACGTAACAGAAAGCAGC	0.256	0.878	-1.11	0.105	1.18	1.28	0.589	1.39	0.233	2.73
GTACCCAGGTGAATAGGTCGTTGATGAGTAGGCG	1.26	2.42	-0.166	-0.407	0.786	0.279	0.138	1.08	0.238	0.908
